The supplement of paper PMC3414501
Where a name gives a salt, the structure may show the parent alone.

Each compound was assayed on S. cerevisiae AD1-9 (efflux-pump deficient), vegetative growth in YPD (assay: growth sensitivity score (doubling time z-score vs DMSO controls); higher = slower growth, strongly negative scores also mark growth inhibition (complete suppression), active = hit call of the paper).
How it was run: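 Yeast (Saccharomyces cerevisiae BY4741 and AD1-9) was grown in rich medium in microtiter plates from a starting OD600 of 0.065, with optical density read every 15 min over 24 hours. The growth sensitivity score was the difference between compound and solvent-only means, divided by the solvent-only standard deviation. Every experiment had eight solvent-only wells.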

| Structure (SMILES) | growth sensitivity score |
| --- | --- |
| CN(CCOc1ccc(CC2SC(=O)NC2=O)cc1)c1ccccn1 (stereo not drawn) [Rosigltazone hydrochloride] (stock concentration (mM, diluted 1:100): 8.2) | 0.66 (inactive) |
| CCc1ccc(CCOc2ccc(CC3SC(=O)NC3=O)cc2)nc1 (stereo not drawn) [Pioglitazone hydrochloride] (stock concentration (mM, diluted 1:100): 9.1) | -1.03 (inactive) |
| CC12CC3CC(C)(C1)CC(N)(C3)C2 [Memantine hydrochloride] (stock concentration (mM, diluted 1:100): 8.3) | -0.36 (inactive) |
| O=C1N[C@H](C(=O)O)CS1 [Procysteine] (stock concentration (mM, diluted 1:100): 10) | -2.4 |
| CC(C)Oc1ccc2c(=O)c(-c3ccccc3)coc2c1 [Ipriflavone] (stock concentration (mM, diluted 1:100): 10) | 3.44 (active) |
| COc1cccc2c1C(=O)c1c(O)c3c(c(O)c1C2=O)C[C@@](O)(C(=O)CO)C[C@@H]3O[C@H]1C[C@H](N)[C@@H](O)[C@H](C)O1 [Epirubicin hydrochloride] (stock concentration (mM, diluted 1:100): 9.4) | 93.9 (active) |
| N#Cc1ccc(C(c2ccc(C#N)cc2)n2cncn2)cc1 [Letrozol] (stock concentration (mM, diluted 1:100): 10) | 20.4 (active) |
| O=C(NCCN1CCOCC1)c1ccc(Cl)cc1 [Moclobemide] (stock concentration (mM, diluted 1:100): 10) | 0.15 (inactive) |
